About 83,000 compounds went through this panel and 20% of them were active in at least one assay; those are over-represented in the sample as a whole.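 Single-concentration screen, 48 h exposure, 96-well plates. Endpoint: percent growth. Below 10 = active.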 A number with no mark means an inactive call. The source made the active and inactive calls.
tested on: HOP-62 NSCLC; assay: NCI-60 one-dose screen, 48 h (100 = growth as untreated, 0 = no growth, -100 = all killed); conditions: 10 µM unless noted
Method: Growth inhibition of the HOP-62 human Non-Small Cell Lung tumor cell line is measured as a screen for anti-cancer activity. Cells are grown in 96 well plates and exposed to the test compound for 48 hours. Compounds are tested at a single concentration, which is 10^-5 M for most compounds. The reported endpoint is percent growth (GI% or GIPRCNT), where numbers from 0 - 100% represent growth inhibition, and numbers from -100% - 0 represent cell death. For example, a value of 40 represents 60% growth inhibition. A value of 0 means no net growth occurred over the course of the experiment. A value of -40 indicates 40% of cells at the beginning of the experiment died by the end of the experiment. A value of -100 means all cells are dead at the end of the experiment.
NCI-60 Human Tumor Cell Lines Screen was performed using the standard one-dose NCI protocol, which is described in more detail at https://dtp.cancer.gov/discovery_development/nci-60/default.htm.
Compounds with GIPRCNT values below 10 were considered active. Activity score was based on GIPRCNT using the following formula: […]
Score is 0 for GIPRCNT values of 100 or above, 50 for GIPRCNT values of 0, and 100 for GIPRCNT values of -100.

SMILES | growth
CCCCCCCCCCN1CC2CCCCC2C1 (stereo not given) | 69.4%
O=C(Nc1cccc(Cn2c(=O)[nH]c3ccc(Oc4ncccn4)cc3c2=O)c1)c1cccc(F)c1 | 79%
N=C(c1ccccc1)N(Cc1ccccc1)Cc1ccccc1 | 97.1%
CCCCCCC(C(=O)OCC)(C(=O)OCC)C1CCCCCC1 | 91.9%
CCC(C)(C)c1ccc(OCCCCCCN2CCN(c3ccc(C)c(Cl)c3)CC2)cc1 | 98.3%
CC(=O)Oc1cc2ccccc2cc1C(C)C | 104%
Nc1nc2cc(O)ccc2n2cc3c(F)cccc3c12 | 24.9%
CCCCCCCCC(=O)Nc1ccc(O)cc1 | 99.3%
C=C[C@]1(C)C=C2C(=O)[C@@]3(O)OC[C@@]4(CCCC(C)(C)C43O)C2(O)C(O)C1 (stereo not given in full) | 107%
Br/C(=N\Nc1nn[nH]n1)c1ccccc1 | 98%
CC[n+]1c(C)ccc2cc(C)ccc21 | 97.5%
CC1=C(C)C[C@]2(C(=O)O[C@H]3CCCC[C@@H]32)[S@](=O)C1 | 106%
CCCCCCCCCCC(C[N+](C)(C)C/C=C/c1ccccc1)C(O)c1ccccc1 (stereo not given) | -30.3% (active)
C=CC1CN2CCC1CC2C(O)c1ccnc2ccc(OC)cc12 (stereo not given) | 79.8%
COC(=O)C(C(=O)OC)C(Br)C(Br)C(Br)c1ccccc1 (stereo not given) | 144%
CCCCCN1CCN(C(CC(=O)c2ccccc2)C(=O)c2ccccc2)CC1 (stereo not given) | 101%
CCN(CC)CCOC(=O)c1cccnc1 | 94.6%
CC(=O)O.[In] | 106%
COc1ccc(/C(=C(\c2ccccc2)[N+](=O)[O-])c2ccc(OCCN3CCCC3)cc2)cc1 | 94.1%
CCCCN(CCC)CCCCCCCCCCN1CCCc2ccccc21 | 92.5%

SMILES | growth
CCCNC(=O)Oc1ccc(/C(=C(/C)Cc2ccc(OC)cc2)c2ccc(OCCN3CCCCC3)cc2)cc1 | 84.9%
CNc1ccc(Nc2ccc(S(=O)(=O)O)cc2)c2c1C(=O)c1ccccc1C2=O | 125%
COc1cc(-c2nc(/C=C3/C(=O)Nc4ccccc43)c3ccccn23)cc(OC)c1OC | 87.4%
COc1ccc2cnc(N)c(C#Cc3cc(C(=O)Nc4ccc(CN5CCN(C)CC5)c(C(F)(F)F)c4)cnc3C)c2c1 | 18.9%
COC(=O)C(N)CC(C)C (stereo not given) | 110%
COC(=O)/C=C1/CCCCC1(C)C(=O)OC (stereo not given) | 105%
COC(=O)C1CC(=O)N(C(=O)Nc2ccc(Cl)cc2Cl)C1 (stereo not given) | 85.5%
COc1cccc(-c2cc(-c3cc4ccccc4oc3=O)nc(N)n2)c1 | 97.7%
Oc1ccc(Br)cc1/C=N/NC(=S)NC12CC3CC(CC(C3)C1)C2 | 16.1%
CC(=O)N(N=O)c1ccc([N+](=O)[O-])cc1Cl | 97%
CC(=O)/C(=C\c1c(-c2ccccc2)[nH]c2ccccc12)S(=O)(=O)c1ccccc1 | 6.39% (active)
CCS(=O)(=O)N[C@@H]1O[C@H](COC(C)=O)C(OC(C)=O)[C@H](OC(C)=O)C1OC(C)=O (stereo not given in full) | 87.8%
O=C(Nc1ccc(-n2cc(-c3ccncc3)c(-c3ccc(Cl)c(O)c3)n2)cc1)c1ccc(Cl)c(Cl)c1 | 6.9% (active)
O=C(CBr)OCc1ccc([N+](=O)[O-])o1 | 96.8%
CCOc1ccc(N(C)c2ccc(/C=C/C3=[N+](C)c4ccccc4C3(C)C)cc2)cc1 | 12.3%
CCN(CC)CCNc1ncnc2c1cnn2-c1ccc(Cl)cc1 | 114%
COc1cc(-c2nn(-c3ccc(NC(=O)c4cc(Cl)cc(Cl)c4)cc3)cc2-c2ccncc2)ccc1Cl | 56.9%
O=C(Nc1ccc(-n2cc(-c3ccncc3)c(-c3ccc(Cl)c(O)c3)n2)cc1)c1cc(C(F)(F)F)cc(C(F)(F)F)c1 | 53.9%
CCCCCCCCCCCCOC(=O)/C=C\C(=O)NC(N)=O | 101%
Cc1cc2cn3c4ccc(O)cc4[nH]c(=O)c3c2cc1C | 11.7%

Source: PubChem BioAssay (NCI)
